Test results as given in paper PMC5892938, “SARNAclust: Semi-automatic detection of RNA protein binding motifs from immunoprecipitation data”.
Over roughly 11,000 sequences, “log2 fold change” has its median near 0.00022; the highest 2% begin near 0.34. The list shows a part of the results.

These sequences were tested against GST-SBP-SLBP (stem-loop binding protein) (Homo sapiens, UniProt Q14493 1-270) (assay: targeted RNA Bind-n-Seq; RBNS binding buffer: 25 mM Tris pH 7.5, 150 mM KCl, 3 mM MgCl2, 0.1% Tween, 0.5 mg/mL BSA, 1 mM DTT; 27 nM protein, 750 pM RNA pool; temperature not stated; high values mean tight binding). Conditions: protein: recombinant; tags: N-terminal GST and SBP (pGEX6P1-SBP); structured_RNA.
Procedure, shortened: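 The protein, carrying a GST-SBP tag, was produced in Rosetta(DE3) pLysS E. coli, purified on glutathione, and mixed at 27 nM with 750 pM of a designed RNA oligo pool made by T7 transcription in RBNS binding buffer. RNA that bound was reverse transcribed using a barcoded primer of 10 nucleotides, amplified by PCR and sequenced on a MiSeq with 200-cycle paired-end reads. FLASH joined the reads, HISAT2 aligned them, and they were collapsed by barcode before the binding signal was taken as the DEseq binary-logarithm fold change of read counts for each sequence.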

Row | Sequence | binding signal
1 | GGUCACGUCUCAAUCAACUCCAAAGAGGGGGGGAAAACCCCUUUGCCCUCGAAAUCAACAGCUCGCAGUCAAG | 0.347 ± 0.378 log2 fold change
2 | GGUCACGUCUCAAUCAACUCCAAAGAGGGGGGGAAAACCCCUUUGCCCUCAUUCUCAACAGCUCGCAGUCAAG | 0.342 ± 0.438 log2 fold change
3 | GGUCACGUCUCAAUCAACUCCAAAGAGGGGGGGAAAACCCCUUUGCCCUCCAAUUCAACAGCUCGCAGUCAAG | 0.304 ± 0.412 log2 fold change
4 | GGUCACGUCUCAAUCAACUCCAAAGAGGGGGGGAAAACCCCUUUGCCCUCAAUAUCAACAGCUCGCAGUCAAG | 0.359 ± 0.439 log2 fold change
5 | GGUCACGUCUCAAUCAACUCUCAAGAGGGGGGGAAAACCCCUUUGCCCUCCAAAUCAACAGCUCGCAGUCAAG | 0.327 ± 0.445 log2 fold change
6 | GGUCACGUCUCAAUCAACUCUCUCGAGGGGGGGAAAACCCCUUUGCCCUCAACAUCAACAGCUCGCAGUCAAG | 0.307 ± 0.399 log2 fold change
7 | GGUCACGUCUCAAUCAACUCUCUCGAGGGGGGGAAAACCCCUUUGCCCUCAAAAUCAACAGCUCGCAGUCAAG | 0.354 ± 0.38 log2 fold change
8 | GGUCACGUCUCAAUCAACUCUCUAGAGGGGGGGAAAACCCCUUUGCCCUCGUCAUCAACAGCUCGCAGUCAAG | 0.374 ± 0.381 log2 fold change
9 | GGUCACGUCUCAAUCAACUCACAAGAGGGGGGGAAAACCCCUUUGCCCUCAUCCUCAACAGCUCGCAGUCAAG | 0.34 ± 0.422 log2 fold change
10 | GGUCACGUCUCAAUCAACUCUCUAGAGGGGGGGAAAACCCCUUUGCCCUCAUCCUCAACAGCUCGCAGUCAAG | 0.441 ± 0.424 log2 fold change
11 | GGUCACGUCUCAAUCAACUCUCUAGAGGGGGGGAAAACCCCUUUGCCCUCGAAAUCAACAGCUCGCAGUCAAG | 0.342 ± 0.443 log2 fold change
12 | GGUCACGUCUCAAUCAACUCUCUAGAGGGGGGGAAAACCCCUUUGCCCUCCGUUUCAACAGCUCGCAGUCAAG | 0.354 ± 0.438 log2 fold change
13 | GGUCACGUCUCAAUCAACUCAUUCGAGGGGGGGAAAACCCCUUUGCCCUCAUCAUCAACAGCUCGCAGUCAAG | 0.363 ± 0.407 log2 fold change
14 | GGUCACGUCUCAAUCAACUCCUAAGAGGGGGGGAAAACCCCUUUACCCUCAAUCUCAACAGCUCGCAGUCAAG | 0.429 ± 0.444 log2 fold change
15 | GGUCACGUCUCAAUCAACUCCUAAGAGGGGGGGAAAACCCCUUUACCCUCGUCCUCAACAGCUCGCAGUCAAG | 0.382 ± 0.439 log2 fold change
16 | GGUCACGUCUCAAUCAACUCCUAAGAGGGGGGGAAAACCCCUUUACCCUCACUAUCAACAGCUCGCAGUCAAG | 0.433 ± 0.43 log2 fold change
17 | GGUCACGUCUCAAUCAACUCCUAAGAGGGGGGGAAAACCCCUUUACCCUCCGCAUCAACAGCUCGCAGUCAAG | 0.313 ± 0.425 log2 fold change
18 | GGUCACGUCUCAAUCAACUCUUUAGAGGGGGGGAAAACCCCUUUGCCCUCGAAUUCAACAGCUCGCAGUCAAG | 0.388 ± 0.441 log2 fold change
19 | GGUCACGUCUCAAUCAACUCUAUAGAGGGGGGGAAAACCCCUUUGCCCUCGAAUUCAACAGCUCGCAGUCAAG | 0.377 ± 0.432 log2 fold change
20 | GGUCACGUCUCAAUCAACUCCUUAGAGGGGGGGAAAACCCCUUUGCCCUCGAAUUCAACAGCUCGCAGUCAAG | 0.379 ± 0.448 log2 fold change
21 | GGUCACGUCUCAAUCAACUCUUUAGAGGGGGGGAAAACCCCUUUGCCCUCAACUUCAACAGCUCGCAGUCAAG | 0.318 ± 0.415 log2 fold change
22 | GGUCACGUCUCAAUCAACUCUCACGAGGGGGGGAAAACCCCUUUGCCCUCACUUUCAACAGCUCGCAGUCAAG | 0.351 ± 0.41 log2 fold change
23 | GGUCACGUCUCAAUCAACUCUCAAGAGGGGGGGAAAACCCCUUUGCCCUCGUAAUCAACAGCUCGCAGUCAAG | 0.452 ± 0.411 log2 fold change
24 | GGUCACGUCUCAAUCAACUCUCACGAGGGGGGGAAAACCCCUUUGCCCUCAAUUUCAACAGCUCGCAGUCAAG | 0.305 ± 0.454 log2 fold change

Row | Sequence | binding signal
25 | GGUCACGUCUCAAUCAACUCAAAAGAGGGGGGGAAAACCCCUUUGCCCUCACUUUCAACAGCUCGCAGUCAAG | 0.573 ± 0.412 log2 fold change
26 | GGUCACGUCUCAAUCAACUCAUAAGAGGGGGGGAAAACCCCUUUGCCCUCAAUCUCAACAGCUCGCAGUCAAG | 0.373 ± 0.408 log2 fold change
27 | GGUCACGUCUCAAUCAACUCAAAAGAGGGGGGGAAAACCCCUUUGCCCUCACAAUCAACAGCUCGCAGUCAAG | 0.31 ± 0.383 log2 fold change
28 | GGUCACGUCUCAAUCAACUCUCAAGAGGGGGGGAAAACCCCUUUGCCCUCAACAUCAACAGCUCGCAGUCAAG | 0.531 ± 0.415 log2 fold change
29 | GGUCACGUCUCAAUCAACUCUCAAGAGGGGGGGAAAACCCCUUUGCCCUCACUUUCAACAGCUCGCAGUCAAG | 0.453 ± 0.436 log2 fold change
30 | GGUCACGUCUCAAUCAACUCACACGAGGGGGGGAAAACCCCUUUGCCCUCAACAUCAACAGCUCGCAGUCAAG | 0.529 ± 0.425 log2 fold change
31 | GGUCACGUCUCAAUCAACUCUCAAGAGGGGGGGAAAACCCCUUUGCCCUCCAUGUCAACAGCUCGCAGUCAAG | 0.411 ± 0.415 log2 fold change
32 | GGUCACGUCUCAAUCAACUCCUAAGAGGGGGGGAAAACCCCUUUGCCCUCACCGUCAACAGCUCGCAGUCAAG | 0.325 ± 0.438 log2 fold change
33 | GGUCACGUCUCAAUCAACUCAAUCGAGGGGGGGAAAACCCCUUUGCCCUCACUUUCAACAGCUCGCAGUCAAG | 0.594 ± 0.435 log2 fold change
34 | GGUCACGUCUCAAUCAACUCUAAAGAGGGGGGGAAAACCCCUUUGCCCUCACUUUCAACAGCUCGCAGUCAAG | 0.415 ± 0.443 log2 fold change
35 | GGUCACGUCUCAAUCAACUCCUAAGAGGGGGGGAAAACCCCUUUGCCCUCACUUUCAACAGCUCGCAGUCAAG | 0.38 ± 0.429 log2 fold change
36 | GGUCACGUCUCAAUCAACUCCUAAGAGGGGGGGAAAACCCCUUUGCCCUCAUUCUCAACAGCUCGCAGUCAAG | 0.335 ± 0.447 log2 fold change
37 | GGUCACGUCUCAAUCAACUCUAAAGAGGGGGGGAAAACCCCUUUGCCCUCACUAUCAACAGCUCGCAGUCAAG | 0.331 ± 0.434 log2 fold change
38 | GGUCACGUCUCAAUCAACUCAAUAGAGGGGGGGAAAACCCCUUUACCCUCCAUAUCAACAGCUCGCAGUCAAG | 0.379 ± 0.407 log2 fold change
39 | GGUCACGUCUCAAUCAACUCACAAGAGGGGGGGAAAACCCCUUUACCCUCGAUAUCAACAGCUCGCAGUCAAG | 0.383 ± 0.425 log2 fold change
40 | GGUCACGUCUCAAUCAACUCAAUAGAGGGGGGGAAAACCCCUUUACCCUCCACCUCAACAGCUCGCAGUCAAG | 0.349 ± 0.417 log2 fold change
41 | GGUCACGUCUCAAUCAACUCCAUAGAGGGGGGGAAAACCCCUUUACCCUCACAUUCAACAGCUCGCAGUCAAG | 0.32 ± 0.406 log2 fold change
42 | GGUCACGUCUCAAUCAACUCCUCAGAGGGGGGGAAAACCCCUUUACCCUCCACCUCAACAGCUCGCAGUCAAG | 0.326 ± 0.442 log2 fold change
43 | GGUCACGUCUCAAUCAACUCCAUAGAGGGGGGGAAAACCCCUUUACCCUCACACUCAACAGCUCGCAGUCAAG | 0.698 ± 0.433 log2 fold change
44 | GGUCACGUCUCAAUCAACUCCCCAGAGGGGGGGAAAACCCCUUUACCCUCCAUAUCAACAGCUCGCAGUCAAG | 0.573 ± 0.413 log2 fold change
45 | GGUCACGUCUCAAUCAACUCUUUAGAGGGGGGGAAAACCCCUUUACCCUCGAUAUCAACAGCUCGCAGUCAAG | 0.336 ± 0.435 log2 fold change
46 | GGUCACGUCUCAAUCAACUCCCCAGAGGGGGGGAAAACCCCUUUACCCUCCAUCUCAACAGCUCGCAGUCAAG | 0.313 ± 0.439 log2 fold change
47 | GGUCACGUCUCAAUCAACUCAAUAGAGGGGGGGAAAACCCCUUUACCCUCGAUAUCAACAGCUCGCAGUCAAG | 0.435 ± 0.406 log2 fold change
